KB-3-1 cytotox – qHTS assay for MDR1-selective chemotherapeutics: Primary screen using the parental adenocarcinoma cell KB-3-1; KB-3-1 viability, CellTiter-Glo ATP luminescence, 72 h; Potency, µM (series often up to 46.1 µM), usual class: cytotoxic; 400,000 tested, 1.4% active; also: nearly all actives have a fitted effect of over 60% in size
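Viability of parental KB-3-1 cells, measured by CellTiter-Glo luminescence, followed a 72 h incubation at 37 °C with pinned compounds in phenol-red-free DMEM containing 10% FBS.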
TDP1 cell noCPT – qHTS for Inhibitors of human tyrosyl-DNA phosphodiesterase 1 (TDP1): qHTS in cells in absence of CPT | DT40 Tdp1-/- hTDP1 cells, no CPT, ATP luminescence, 48 h | Potency, µM (top dose mostly 46.2 µM), hits mostly inhibitors | 420,000 tested, 15% active; also: nearly all actives have a fitted effect of over 55% in size
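Seeded 400 DT40-hTDP1 cells/well (vehicle DMSO, no 20 nM CPT); pinned compounds; ≥48 hr at 37 °C; CellTiter-Glo luminescence as viability measure.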
TDP1 cell CPT – qHTS for Inhibitors of human tyrosyl-DNA phosphodiesterase 1 (TDP1): qHTS in cells in presence of CPT | 420,000 tested, 12% active | AID 686979, 2013 | Potency, µM (top dose mostly 46.2 µM), hits mostly inhibitors | chicken DT40 Tdp1-/-;hTDP1 cells + 20 nM CPT, ATP luminescence, 48 h; also: nearly all actives have a fitted effect of over 55% in size
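Chicken DT40 Tdp1-/- cells stably complemented with human TDP1 were seeded at 400 cells/well in medium containing 20 nM camptothecin, exposed to pin-transferred compounds, and grown at 37 °C for at least 48 hr. Viability was read as ATP luminescence.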
HT1080-NT tox – qHTS for induction of synthetic lethality in tumor cells producing 2HG: qHTS for the HT-1080-NT fibrosarcoma cell line. HT-1080-NT fibrosarcoma viability, CellTiter-Glo ATP luminescence, 48 h. Potency, µM (series often up to 46.1 µM), hits mostly cytotoxic. 360,000 tested, 1.6% active;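 also: NT is the 2HG producing partner of a matched IDH1 knockdown line; nearly all actives have a fitted effect of over 55% in size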
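Viability by CellTiter-Glo luminescence after 48 h compound exposure at 37C of HT-1080-NT cells (750/well, RPMI, 5% FBS). % activity scaled between DMSO wells and medium-only wells, then curve-fitted and categorized by curve class.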
KB-V1 cytotox – qHTS assay for MDR1-selective chemotherapeutics: Primary screen using the drug-selected MDR subline cells KB-V1 | KB-V1 MDR cells viability, CellTiter-Glo, 72 h | Potency, µM (highest dose often 46.1 µM), usual class: cytotoxic | 400,000 tested, 3.4% active | AID 1347076, 2019; also: nearly all actives have a fitted effect of over 60% in size
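Readout: CellTiter-Glo luminescence, 10 min after addition. Cells: KB-V1 MDR subline, 72 h at 37 degrees C with compound. Analysis: corrected, normalized data fitted to concentration-effect curves.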
HT1080 IDH1KD tx – qHTS for induction of synthetic lethality in tumor cells producing 2HG: qHTS for the HT-1080-IDH1KD cell line; 360,000 tested, 2% active; Potency, µM (titrated, usually from 46.1 µM), usual class: cytotoxic; HT-1080 IDH1 knockdown viability, ATP luminescence, 48 h
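Using the IDH1-knockdown HT-1080 line run in the same batch and compound series as the NT line, viability after 48 h at 37 °C was determined by CellTiter-Glo luminescence and expressed as % activity.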
Numbers stand for hits; n = inactive; u = inconclusive; x = not tested or not shown. Rows were chosen to be rich in hits. Some 19% of all compounds tested hit in one or more screens of this group. Calls follow the shape of the dose curve; as a rule, active = well fitted curve in the direction sought with a large enough effect; inconclusive = small, poorly fitted or top-dose-only effect, or another doubt; inactive = no such curve, though single readings can be large; an effect the other way counts as inactive or inconclusive.

SMILES	KB-3-1 cytotox	TDP1 cell noCPT	TDP1 cell CPT	HT1080-NT tox	KB-V1 cytotox	HT1080 IDH1KD tx
Cc1cccc(NC(=O)c2cc3c([nH]c4ccccc43)c(C)n2)c1C	n	u	6.51µM	n	n	n
CCOC(=O)C(=O)NNc1ccc(C)cc1	n	u	n	u	n	n
CCn1c(=NC(=O)C2COc3ccccc3O2)sc2c(C)ccc(OC)c21 (stereo not drawn)	u	12µM	21µM	n	u	n
Cc1cccc(NC(=O)CSc2nc3c([nH]c4ccccc43)c(=O)n2C)c1	u	12µM	8.2µM	n	u	n
CCOC(=O)C1Nc2ccc(C)cc2C2C=CCC12 (stereo not drawn)	n	18µM	u	n	n	n
Cc1ccc2c(CN3CCN(S(=O)(=O)c4ccc(Cl)cc4)CC3)cc(=O)oc2c1C	n	16.4µM	u	n	u	n
COC(=O)c1c(NC(=O)COC(=O)c2ccc(C)s2)sc2c1CCCCC2	n	u	n	n	n	n
CN(c1ccccc1)S(=O)(=O)c1cccc(NC(=O)c2cc3ccccc3oc2=O)c1	n	u	u	n	n	n
CCOC(=O)c1sc(NC(=O)CNCc2ccccn2)c(C(=O)OCC)c1C	u	25.9µM	u	n	n	n
Cc1cc(C)c(OCCCNC2CCCC2)c(Br)c1	u	7.31µM	13µM	u	u	u
CCOC(=O)c1c(-c2ccc(Cl)cc2)csc1NC(=O)CNCc1ccco1	n	u	u	n	n	n
O=C(/C=C/Nc1ccc(Oc2ccccc2Cl)cc1)c1ccco1	21µM	15µM	18µM	u	u	u
Cc1ccc(-n2c(C)n[nH]c2=S)cc1	n	n	n	n	u	n
CN(C)Cc1csc(NC(=O)Nc2ccccc2Cc2ccccc2)n1	n	u	u	14.6µM	n	u
Cc1cc(C(=O)COC(=O)C2CCN(C(=O)c3ccc(Cl)cc3)CC2)c(C)n1CC1CCCO1 (stereo not drawn)	n	u	u	n	n	n
CC(C)CSC1=NSC2=NC(=O)/C(=C\c3cccs3)C(=N)N12	u	21µM	u	n	u	n
CCOc1ccc(OCC)c(NC(=O)CCC(=O)N2CCOc3ccccc32)c1	n	25.9µM	25.9µM	x	u	x
CC(C)(C)n1nnnc1C(c1ccccc1)N1CCN(C(=O)c2ccco2)CC1 (stereo not drawn)	n	u	n	n	u	n
Cc1ccc(C)c(NC(=O)C(=O)NCCc2c[nH]c3ccccc23)c1	n	u	n	n	n	n
CC1CCN(C(=O)c2ccc3c(c2)N(Cc2ccccc2F)C(=O)c2ccccc2S3(=O)=O)CC1	n	u	u	x	n	x
CCn1nnc2c(N3CCCC3)ncnc21	x	u	u	n	x	n
Brc1ccc(-c2cn3ccccc3n2)s1	n	23.1µM	7.31µM	n	n	n
CC1=NN(c2ccccc2)C(=O)C1N=Nc1ccc(S(N)(=O)=O)cc1 (stereo not drawn)	n	n	n	n	n	n
CCN1CCN(c2cc(C(C)(C)C)nc3c(-c4ccccc4)c(C)nn23)CC1	n	18.4µM	u	u	n	12.6µM
CCOCC(=O)Nc1cc(S(=O)(=O)N2CCOCC2)ccc1N1CCCCC1	n	16µM	15µM	n	n	n
SMILES	KB-3-1 cytotox	TDP1 cell noCPT	TDP1 cell CPT	HT1080-NT tox	KB-V1 cytotox	HT1080 IDH1KD tx
CC(=O)c1ccc(NC(=O)c2nc(-c3ccccc3)n(-c3ccccc3)n2)cc1	n	21µM	u	x	u	x
O=C(CCCSc1nc2ccccc2[nH]1)NCc1ccc(Cl)cc1	n	u	u	n	n	n
O=C1CCc2cc(S(=O)(=O)Nc3ccccc3)cc3c2N1CC3	n	n	n	n	n	n
O=C(Cc1ccc2c(c1)OCCO2)N1CCN(S(=O)(=O)c2ccccc2C(F)(F)F)CC1	n	n	n	n	21µM	n
O=C(c1ccc(S(=O)(=O)Nc2ccccc2Cl)cc1)N1CCCC1	n	n	n	n	n	n
CCCCCCn1ccc(=N)cc1	8.2µM	0.206µM	0.206µM	n	n	n
CCOC(=O)c1cccc(NC(=O)C(C)n2nc(C)c3c(C)n(-c4ccccc4)nc3c2=O)c1 (stereo not drawn)	n	u	u	x	n	x
Cn1c(Cc2ccc3c(c2)OCO3)nnc1SCC(=O)N1CCc2ccccc2C1	n	n	n	n	16µM	n
CCOC(=O)C1(CCOc2ccccc2)CCN(Cc2nccn2CC)CC1	n	u	u	n	n	n
Cc1ccc2nc(-c3cccc(NC(=O)CSc4ccc(Cl)cc4)c3)oc2c1	x	9.2µM	26µM	x	x	x
